Test systems include HCT-15 colon; HT29 colon; SNB-75 CNS; SNB-19 CNS; U251 CNS; PC-3 prostate; SK-MEL-5 melanoma; UACC-62 melanoma; LOX IMVI melanoma; SK-MEL-28 melanoma; SK-MEL-2 melanoma; EKVX NSCLC; SN12C renal; UO-31 renal; TK-10 renal; ACHN renal; CAKI-1 renal; A498 renal; CCRF-CEM leukemia; MOLT-4 leukemia.
What all share (assay): NCI-60 one-dose screen, 48 h (100 = growth as untreated, 0 = no growth, -100 = all killed)
What all share (conditions): 10 µM unless noted

The panel holds about 83,000 compounds, 20% with a hit somewhere; the sample as a whole holds those more often.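 Each cell line was grown in a 96-well plate and treated with one concentration of compound for 48 hours. Values below 10 were considered active.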 Values without a mark were called inactive. Active and inactive are the calls of the source.

For `COc1cc(/C=C/C(=O)c2ccc(NC(=O)CSc3nnc(-c4ccc(-c5nc6ccc(Cl)cc6[nH]5)cc4)o3)cc2)cc(OC)c1OC`, the growth is 53.7% in the test with HCT-15 colon; 106% in the test on HT29 colon; 88.4% with SNB-75 CNS; 89% in the test with SNB-19 CNS; 88.5% in the test on U251 CNS; 92.2% in the test on PC-3 prostate. Further, the growth with SK-MEL-5 melanoma was 94.1%; in the test on UACC-62 melanoma it was 74.2%; in the test on LOX IMVI melanoma it was 88.6%; with SK-MEL-28 melanoma it was 88.3%; in the test with SK-MEL-2 melanoma, 99.2%; in the test on EKVX NSCLC it was 103%. In addition, the growth in the test on SN12C renal was 104%; with UO-31 renal it was 86%; with TK-10 renal it was 136%; in the test on ACHN renal, 96.7%; in the test on CAKI-1 renal, 91.2%; with A498 renal it was 101%. Also, the growth with CCRF-CEM leukemia was 85.9%; in the test on MOLT-4 leukemia it was 85%.
For `Cc1ccc(NC(=O)c2ccc(CN3CCOCC3)c(C(F)(F)F)c2)cc1Oc1ccc(-c2[nH]nc3ncnc(N)c23)cc1`, the growth in the test with HCT-15 colon is 40.5%; in the test with HT29 colon it was 37%; with SNB-75 CNS it was 112%; with SNB-19 CNS, 95.5%; in the test with U251 CNS, 66.9%; with PC-3 prostate it was 43.4%. In addition, the growth was 16.3% with SK-MEL-5 melanoma; 19.4% in the test on UACC-62 melanoma; 59.1% in the test on LOX IMVI melanoma; 47.8% in the test with SK-MEL-28 melanoma; 59.6% with SK-MEL-2 melanoma; 65.6% in the test on EKVX NSCLC. In addition, the growth is 82.3% in the test on SN12C renal; 54.6% with UO-31 renal; 80% with TK-10 renal; 58.2% in the test with ACHN renal; 39.2% with CAKI-1 renal; 87.3% with A498 renal. For the same molecule, the values for the growth in the test on CCRF-CEM leukemia and in the test with MOLT-4 leukemia were 47.8% and 46.3%, respectively.
Regarding `CC[C@H](CO)Nc1ccc2ncc(C#Cc3cncc(C(=O)Nc4ccc(CN5CCN(C)CC5)c(C(F)(F)F)c4)c3)n2n1`, the growth with HCT-15 colon is -38.1% (active); in the test on HT29 colon, -35.6% (active); in the test on SNB-75 CNS, -91.3% (active); with SNB-19 CNS it was -22.4% (active); in the test on U251 CNS it was -85.3% (active); in the test with PC-3 prostate it was -31.7% (active). Further, the growth is -95.4% (active) in the test on SK-MEL-5 melanoma; -57.7% (active) in the test with UACC-62 melanoma; -98.8% (active) in the test on LOX IMVI melanoma; -79.9% (active) in the test with SK-MEL-28 melanoma; -97.7% (active) with SK-MEL-2 melanoma; -64.3% (active) in the test on EKVX NSCLC. The growth with SN12C renal was -65.1% (active); with UO-31 renal, -83.3% (active); in the test with TK-10 renal it was -57% (active); in the test with ACHN renal, -98.6% (active); with CAKI-1 renal it was -79.7% (active); with A498 renal, -99.4% (active). For the same molecule, the growth with CCRF-CEM leukemia was 1.55% (active); in the test with MOLT-4 leukemia, -3.11% (active).
`Nc1nc(N)c2c(n1)NC(c1ccc(Cl)cc1)CC(c1ccc(Nc3nc(NCCO)nc(N4CCOCC4)n3)cc1)=N2` (stereo not given): the growth in the test on HCT-15 colon is 53.7%; with HT29 colon, 57.2%; in the test with SNB-75 CNS, 72.5%; in the test on SNB-19 CNS, 87.4%; in the test on U251 CNS, 59.5%; in the test with PC-3 prostate it was 64%. Further, the growth was 67.4% in the test on SK-MEL-5 melanoma; 89.9% in the test on UACC-62 melanoma; 61.2% in the test with LOX IMVI melanoma; 83.5% in the test on SK-MEL-28 melanoma; 88.2% in the test with SK-MEL-2 melanoma; 89.8% in the test with EKVX NSCLC. Also, the growth with SN12C renal is 82.1%; in the test with UO-31 renal, 84.4%; in the test with TK-10 renal, 103%; with ACHN renal, 93.7%; with CAKI-1 renal, 97.2%; in the test with A498 renal, 90.6%. The growth is 48.2% in the test on CCRF-CEM leukemia and 45.5% in the test with MOLT-4 leukemia.
As to `COc1cc(Cn2cc3c(c2)-c2onc(CN4CCOCC4)c2CC3)cc(OC)c1OC`, the growth with HCT-15 colon is 97.9%; in the test with HT29 colon it was 104%; with SNB-75 CNS, 117%; in the test on SNB-19 CNS it was 97.2%; in the test on U251 CNS, 102%; with PC-3 prostate it was 91.6%. Moreover, the growth was 74.9% with SK-MEL-5 melanoma; 78.8% with UACC-62 melanoma; 100% with LOX IMVI melanoma; 105% with SK-MEL-28 melanoma; 104% with SK-MEL-2 melanoma; 83% in the test with EKVX NSCLC. For the same molecule, the growth in the test with SN12C renal was 95.5%; in the test with UO-31 renal, 78.7%; in the test on TK-10 renal, 107%; in the test with ACHN renal, 99.5%; in the test with CAKI-1 renal it was 94.7%; in the test on A498 renal, 114%. The growth in the test with CCRF-CEM leukemia is 96.9%; in the test with MOLT-4 leukemia, 98.3%.
For the molecule `Cc1ccc(S(=O)(=O)NCCNc2nc(Nc3ccc(N4CCN(C)CC4)cc3)nc3ccsc23)cc1`, the growth in the test on HCT-15 colon was 29.2%; in the test on HT29 colon, 63.4%; in the test with SNB-75 CNS it was 67.8%; with SNB-19 CNS, 104%; in the test with U251 CNS, 90.8%; with PC-3 prostate, 87.9%. Further, the growth in the test on SK-MEL-5 melanoma was 95.9%; in the test on UACC-62 melanoma it was 103%; in the test with LOX IMVI melanoma it was 97.8%; in the test with SK-MEL-28 melanoma it was 103%; in the test with SK-MEL-2 melanoma, 115%; in the test with EKVX NSCLC, 94.9%. In addition, the growth was 97.4% in the test with SN12C renal; 92.4% in the test with UO-31 renal; 121% in the test on TK-10 renal; 106% in the test with ACHN renal; 74.6% in the test on CAKI-1 renal; 110% in the test with A498 renal. The figures for the growth in the test on CCRF-CEM leukemia and with MOLT-4 leukemia were 74.3% and 79.1%, respectively.
For `N#Cc1c(-c2cccs2)cc(-c2cnccn2)nc1SCC(=O)Nc1ccc(Br)cc1`, the growth was 82.9% in the test with HCT-15 colon; 90.9% in the test with HT29 colon; 50.6% in the test with SNB-75 CNS; 69.4% in the test with SNB-19 CNS; 83% in the test on U251 CNS; 86.9% in the test on PC-3 prostate. Besides, the growth in the test with SK-MEL-5 melanoma is 91.1%; in the test on UACC-62 melanoma, 78.9%; with LOX IMVI melanoma it was 53.3%; in the test on SK-MEL-28 melanoma, 89.7%; in the test on SK-MEL-2 melanoma, 106%; in the test with EKVX NSCLC, 57.6%. Moreover, the growth was 87.7% with SN12C renal; 58.4% with UO-31 renal; 83% in the test with TK-10 renal; 64.5% with ACHN renal; 64.4% in the test with CAKI-1 renal; 6.18% (active) in the test on A498 renal. Also, the growth in the test with CCRF-CEM leukemia was 83.4%; in the test on MOLT-4 leukemia, 89.5%.
In the case of `O=C(CSc1nnc(-c2ccc3nc(-c4ccccc4)[nH]c3c2)o1)Nc1ccc(C(=O)/C=C/c2ccccc2)cc1`, the growth in the test on HCT-15 colon was 110%; in the test with HT29 colon, 108%; with SNB-75 CNS, 113%; with SNB-19 CNS, 99.9%; in the test on U251 CNS it was 98.2%; in the test on PC-3 prostate it was 106%. In addition, the growth is 98.3% with SK-MEL-5 melanoma; 97.1% in the test on UACC-62 melanoma; 97.3% with LOX IMVI melanoma; 103% in the test on SK-MEL-28 melanoma; 103% in the test with SK-MEL-2 melanoma; 106% in the test with EKVX NSCLC. Also, the growth with SN12C renal is 98%; in the test with UO-31 renal it was 87.4%; in the test on TK-10 renal it was 110%; in the test on ACHN renal, 102%; in the test with CAKI-1 renal it was 103%; in the test on A498 renal, 95.9%. The growth in the test with CCRF-CEM leukemia was 107%; with MOLT-4 leukemia it was 93.2%.

These data come from PubChem BioAssay (NCI).
